Most compounds without a hit are left out; they make up all but 9% or so of the library.
IMPase Li inh – qHTS Assay for Identifying the Cell-Membrane Permeable IMPase Inhibitors: Potentiation with Lithium; hit rate 0.35% among 210,000; Potency, µM (series often up to 59.4 µM), without a hit: at the highest dose activity, negative = IMPase inhibition, actives largely listed as inhibitors; CHO-M1 cells, IP1 TR-FRET (IP-One), carbachol + lithium; AID 1457, 2008;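 also: IP1 builds up when IMPase is blocked and the TR-FRET signal falls; plate controls were basal vehicle for no effect and high inhibitor control for full effect; nearly all actives have a fitted effect of over 50% in size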
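CHO cells stably expressing M1 receptor (2000/well, cultured 16–30 h) treated 30 min at 37C with compound plus low lithium. Cytosolic IP1 by TR-FRET (665/620 ratio and 620 channel) after 10 min lysis; AC50 by Hill fit.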
ALDH1A1 inh – qHTS Assay for Inhibitors of Aldehyde Dehydrogenase 1 (ALDH1A1) | Purified ALDH1A1, NADH fluorescence, propionaldehyde substrate | Potency, µM (top dose mostly 75.3 µM), without a hit: top-dose activity, negative = inhibition, hits mostly inhibitors | hit rate 7.3% among 220,000; active = well fitted inhibition curve with a large enough effect, not every such curve was filed as active; inconclusive = small, poorly fitted or top-dose-only effect, or another doubt; inactive = no such curve, though single readings can be large or run the other way;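 also: plate controls were no enzyme wells and a reference inhibitor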
Target sequence (P00352 whole entry, looked up): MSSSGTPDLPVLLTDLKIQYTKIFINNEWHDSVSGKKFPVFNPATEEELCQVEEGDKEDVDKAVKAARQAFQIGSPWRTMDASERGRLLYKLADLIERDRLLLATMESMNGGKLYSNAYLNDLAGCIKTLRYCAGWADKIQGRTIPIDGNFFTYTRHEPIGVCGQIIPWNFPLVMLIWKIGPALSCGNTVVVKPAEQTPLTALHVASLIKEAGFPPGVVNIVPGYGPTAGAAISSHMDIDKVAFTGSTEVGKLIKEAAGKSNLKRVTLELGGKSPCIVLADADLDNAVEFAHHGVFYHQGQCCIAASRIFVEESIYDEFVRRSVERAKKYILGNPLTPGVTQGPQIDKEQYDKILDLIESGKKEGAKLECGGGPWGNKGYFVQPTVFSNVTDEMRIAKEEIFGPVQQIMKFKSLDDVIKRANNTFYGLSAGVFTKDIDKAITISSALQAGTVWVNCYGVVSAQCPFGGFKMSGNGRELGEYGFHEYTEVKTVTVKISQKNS
KinaseGlo FLuc – Counterscreen for Luciferase (Kinase-Glo TM) Inhibition; hit rate 0.28% among 200,000; Kinase-Glo luciferase, ATP luminescence, 8 min; Potency, µM (doses to about 38.3 µM), for inactives: top-dose activity change, negative = inhibition, usual class: inhibitors; AID 1379, 2008; also: nearly all actives have a fitted effect of over 60% in size
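Luminescence was the read-out, taken after 8-minute incubation at ambient temperature. Luciferase turned over luciferin with 10 uM ATP in imidazole pH 7.2 buffer containing KCl, MgCl2, Tween 20 and BSA.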
HPGD block – qHTS Assay for Inhibitors of HPGD (15-Hydroxyprostaglandin Dehydrogenase). purified HPGD, NADH fluorescence kinetic, PGE2 substrate. Potency, µM, without a hit: at the top dose activity change, negative = inhibition, hits mostly inhibitors. hit rate 4.3% among 150,000. AID 894, 2007; active = well fitted inhibition curve with a large enough effect, not every such curve was filed as active; inconclusive = small, poorly fitted or top-dose-only effect, or another doubt; inactive = no such curve, though single readings can be large or run the other way
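NADH formation kinetics: reaction with 30 uM PGE2 and 1 mM NAD+ (final), 20 nM enzyme, Tris-HCl pH 8 with Tween 20, after 15 min compound preincubation at room temperature. Fluorescence change, last versus first of five reads.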
LMNA splice mod – qHTS Assay for Modulators of Lamin A Splicing. HeLa LMNA splicing GFP/RFP minigene ratio, 48 h. Potency, µM (series often up to 46.1 µM), without a hit: at the highest dose ratio change, negative = inhibition, usual class: inhibitors. hit rate 0.01% among 200,000. AID 1487, 2009; active = well fitted inhibition curve with a large enough effect in the signal ratio, with a control signal flat, not every such curve was filed as active; inconclusive = small, poorly fitted or top-dose-only effect, or effect the other way, or a change in a side signal; the % refers to the signal ratio
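Read-out is the ratio of GFP to DsRed2 object intensity, acquired by 488 nm laser-scanning cytometry on HeLa lamin A-EGFP minigene reporter cells. Compound incubation 48 hrs at 37 °C in Opti-MEM with 2% FBS; DMSO 0.5% final.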
* hit, by the source's call; [ ] = remark or other dose. Unless noted, calls follow the shape of the dose curve; as a rule, active = well fitted curve in the direction sought with a large enough effect; inconclusive = small, poorly fitted or top-dose-only effect, or another doubt; inactive = no such curve, though single readings can be large; an effect the other way counts as inactive or inconclusive. Unless noted, % is scaled to controls: 0 for no effect and ±100 for the full control effect; potency is read from the fitted curve at half-maximal effect.

How did CCCCn1c(=O)c(C=Nc2cc([N+](=O)[O-])ccc2OC)c(O)n(CCCCl)c1=O do in these assays?
IMPase Li inh: 9%; ALDH1A1 inh: 11µM*; KinaseGlo FLuc: 0%; HPGD block: -18%; LMNA splice mod: inconclusive

Results for CCc1ccc(CCN2CCCCC2)nc1 ?
IMPase Li inh: 1%; ALDH1A1 inh: -4%[13.5 µM]; KinaseGlo FLuc: -2%[7.66 µM]; HPGD block: -6%

How did OC(c1ccc(Cl)cc1)(c1ccc(Cl)cc1)C(Cl)(Cl)Cl do in these assays?
IMPase Li inh: 27%; ALDH1A1 inh: -5%; HPGD block: -6%

Results for O=C1NC(=O)C(=Cc2ccc(OCC(=O)N3CCOCC3)cc2)C(=O)N1 ?
IMPase Li inh: 8%; ALDH1A1 inh: 5µM*; KinaseGlo FLuc: -1%; HPGD block: -20%; LMNA splice mod: inconclusive

Results for Cc1cc(C)cc(N2C(=O)NC(=O)/C(=C\C=C\c3ccco3)C2=O)c1 ?
IMPase Li inh: 10%; ALDH1A1 inh: inconclusive; KinaseGlo FLuc: 3%; HPGD block: 10µM*; LMNA splice mod: inconclusive

How did COc1ccc(CN2CCCCC2c2cccnc2)cc1C (stereo unspecified) do in these assays?
IMPase Li inh: 7%[38.3 µM]; ALDH1A1 inh: 2%; KinaseGlo FLuc: -7%; HPGD block: -12%; LMNA splice mod: 10%

How did Cc1cc(C=C2C(=O)N(C)C(=S)N(C)C2=O)c(C)n1-c1cccnc1 do in these assays?
IMPase Li inh: 8%; ALDH1A1 inh: 11µM*; KinaseGlo FLuc: -4%; HPGD block: 10µM*; LMNA splice mod: 7%

Results for CCOC(=O)c1cc(C)sc1/N=C/C1C(=O)NC(=S)NC1=O ?
IMPase Li inh: inconclusive; ALDH1A1 inh: 7.1µM*; KinaseGlo FLuc: 2%; LMNA splice mod: -16%[46 µM]

How did O=C1CCC[C@H]2[C@H]3CCCN4CCCC(=CN12)[C@@H]34 do in these assays?
IMPase Li inh: 23%; ALDH1A1 inh: 0%; KinaseGlo FLuc: -3%; HPGD block: -9%

How did CCN(CC)C(=O)c1ccc(NC(=O)c2ccc(-c3nn(C)c(=O)c4ccccc34)cc2)cc1 do in these assays?
IMPase Li inh: 7%; ALDH1A1 inh: inconclusive

Results for C=CCN1C(=O)C2(C(C(=O)OCC)=C(N)Oc3ccccc32)C2=C1CCCC2=O (stereo unspecified) ?
IMPase Li inh: 24%[38.3 µM]; ALDH1A1 inh: 4µM*; KinaseGlo FLuc: 1%; HPGD block: -6%; LMNA splice mod: -12%

Results for O=C1NC(=O)C(=Cc2ccc(-c3cc(Cl)ccc3[N+](=O)[O-])o2)C(=O)N1 ?
IMPase Li inh: 15%; ALDH1A1 inh: 22µM*; KinaseGlo FLuc: -6%; LMNA splice mod: inconclusive

Results for C=C(C)C1CCC(C)=CC1c1c(O)cc(O)cc1CCCCC (stereo unspecified) ?
IMPase Li inh: 4%; ALDH1A1 inh: -13%; KinaseGlo FLuc: -4%[39.9 µM]; HPGD block: -4%

Results for O=[N+]([O-])c1ccc2nc(CCCc3nc4ccc([N+](=O)[O-])cc4[nH]3)[nH]c2c1 ?
IMPase Li inh: 0%; ALDH1A1 inh: 14µM*; KinaseGlo FLuc: 0%; LMNA splice mod: inconclusive

How did Cc1ccc2oc(-c3ccccc3)cc(=O)c2c1 do in these assays?
IMPase Li inh: 18%; ALDH1A1 inh: inconclusive; KinaseGlo FLuc: -5%; HPGD block: inconclusive

What do the screens show for `Nc1nc(=S)c2ncn([C@H]3O[C@@H](CO)[C@@H](O)[C@@H]3O)c2[nH]1`?
IMPase Li inh: -2%; ALDH1A1 inh: inconclusive; KinaseGlo FLuc: 0%[17.1 µM]; HPGD block: -16%; LMNA splice mod: inconclusive

Results for COc1ccc(/C=C2\C(=O)NC(=O)N(CCC3=CCCCC3)C2=O)c(OC)c1 ?
IMPase Li inh: -1%; ALDH1A1 inh: 0.32µM*; KinaseGlo FLuc: -3%; HPGD block: 20µM*; LMNA splice mod: -9%

What do the screens show for `O=C(Nc1ccc(Br)cc1)c1cc(Br)cc(Br)c1O`?
IMPase Li inh: 13%; ALDH1A1 inh: inconclusive; KinaseGlo FLuc: 4%[39.9 µM]; HPGD block: -12%; LMNA splice mod: inconclusive

How did CCCCCc1nc2c(c(=O)c3ccccc3n2C)c(=O)n1C1CCCCCC1 do in these assays?
IMPase Li inh: -9%; ALDH1A1 inh: 3.5µM*; KinaseGlo FLuc: -1%; HPGD block: -1%; LMNA splice mod: -19%

What do the screens show for `Cc1ccc(N2C(=O)NC(=O)C3(Cc4ccccc4N4CCN(c5ccccc5)CC43)C2=O)cc1` (stereo unspecified)?
ALDH1A1 inh: 22µM*; LMNA splice mod: 0%

What do the screens show for `CCOC(=O)CSCCOc1ccc(C=C2C(=O)NC(=O)NC2=O)cc1OC`?
IMPase Li inh: 1%; ALDH1A1 inh: 13µM*; KinaseGlo FLuc: -4%; LMNA splice mod: inconclusive

What do the screens show for `COc1ccc2c3c1O[C@H]1C[C@H](O)C=C[C@@]31CCN(C)C2`?
IMPase Li inh: 11%; ALDH1A1 inh: 5%; KinaseGlo FLuc: 3%; HPGD block: -4%

How did CN(C)C(=S)SC(=S)N(C)C do in these assays?
IMPase Li inh: 18%; ALDH1A1 inh: 3.5µM*; KinaseGlo FLuc: 3%[39.9 µM]; HPGD block: -20%; LMNA splice mod: inconclusive

What do the screens show for `CC1=C2C(=COC(C)C2C)C(=O)C(C(=O)O)=C1O` (stereo unspecified)?
IMPase Li inh: 5%; ALDH1A1 inh: inconclusive; KinaseGlo FLuc: -2%; HPGD block: -5%

Results for CC(C)(C)c1ccc(C(=O)NC(=S)Nn2cnnc2)cc1 ?
ALDH1A1 inh: 9.5µM*; LMNA splice mod: -7%

What do the screens show for `CC[C@@H]1CN2CCc3cc(OC)c(OC)cc3[C@H]2C[C@@H]1C[C@@H]1NCCc2cc(O)c(OC)cc21`?
IMPase Li inh: -8%; ALDH1A1 inh: 0%[20.9 µM]; KinaseGlo FLuc: 0%[17.1 µM]; HPGD block: -8%; LMNA splice mod: inconclusive

What do the screens show for `ClC1=C(Cl)C2(Cl)C3C(Cl)C(Cl)CC3C1(Cl)C2(Cl)Cl` (stereo unspecified)?
IMPase Li inh: 10%; ALDH1A1 inh: -16%; HPGD block: -4%

What do the screens show for `CC(=O)c1ccc(OC(C)C)c(Cc2c(O)[nH]c(=S)[nH]c2=O)c1`?
IMPase Li inh: 9%; ALDH1A1 inh: 18µM*; KinaseGlo FLuc: 1%

How did CCOC(=O)[C@@H]1[C@@H]2c3ccccc3-c3ccccc3[C@H]2C[C@H]1O do in these assays?
IMPase Li inh: 1%; ALDH1A1 inh: 14%[13.5 µM]; KinaseGlo FLuc: -4%[7.66 µM]; HPGD block: -8%

Assay outcomes (PubChem)
